From PubChem BioAssay
Activity calls are given as the source filed them.

What was measured:
[1] = optical density shifts of acrAB sulA E. coli – strain DRC41, OD650, 48 h, E. coli filamentation inducer project, primary screen (AID 1152); settings: higher = more signal, called active from +8 up or from −8 down;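 note: E. coli MC1000 strain DRC41 lacking acrAB efflux pump and sulA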
[2] = probe aLefty1 binding on compound microarray – biochemical, small-molecule microarray, 635/667 nm fluorescence, primary screen (AID 1153); settings: higher = more signal;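 note: score merges spot fluorescence with signal-to-noise ratio from the scanned slide images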
[3] = plasmodial surface anion channel blockers, osmotic lysis – cell-based, P. falciparum Indochina, OD700, 1 h, primary screen (AID 1154); settings: P. falciparum Indochina infected RBC osmotic lysis, higher = more signal, called active from +8 up or from −8 down
[4] = plasmodial surface anion channel blockers, osmotic lysis – cell-based, P. falciparum Indochina, OD700, 2 h, primary screen (AID 1155);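 note: lysis reports solute entry through the parasite surface anion channel PSAC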; settings: P. falciparum Indochina infected erythrocytes, higher = more signal, called active from +8 up or from −8 down
[5] = changes in parasitized red cell lysis, either direction – P. falciparum Indochina, OD700, 3 h, PSAC antagonist project, primary screen (AID 1156); settings: P. falciparum-infected erythrocytes, osmotic lysis, higher = more signal, called active from +8 up or from −8 down
[6] = plasmodial surface anion channel blockers, osmotic lysis – cell-based, P. falciparum Indochina, OD700, 18 h, primary screen (AID 1157); settings: P. falciparum Indochina infected erythrocytes, osmotic lysis OD700, 18 h; higher = more signal, called active from +8 up or from −8 down
[7] = S6 kinase pathway phospho-S6 level changes – cell-based, A549, cytoblot, luminescence, serum-stimulated, primary screen (AID 1158); settings: 5 h, higher = more signal;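 note: serum-stimulated A549 lung adenocarcinoma cells; signal is phosphorylated S6 detected by cytoblot immunostaining with HRP secondary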
[8] = target: NADPH oxidase 2 (Homo sapiens) (UniProt P04839); test: compounds shifting NOX2 Amplex Red fluorescence – cell-based, HEK293-NOX2, PMA-stimulated, NOX inhibitor project, primary screen (AID 1159); settings: 45 min, higher = more signal, called active from +8 up or from −8 down; note: test concentration not given here
NADPH oxidase 2 (Homo sapiens), sequence (P04839 whole entry, looked up): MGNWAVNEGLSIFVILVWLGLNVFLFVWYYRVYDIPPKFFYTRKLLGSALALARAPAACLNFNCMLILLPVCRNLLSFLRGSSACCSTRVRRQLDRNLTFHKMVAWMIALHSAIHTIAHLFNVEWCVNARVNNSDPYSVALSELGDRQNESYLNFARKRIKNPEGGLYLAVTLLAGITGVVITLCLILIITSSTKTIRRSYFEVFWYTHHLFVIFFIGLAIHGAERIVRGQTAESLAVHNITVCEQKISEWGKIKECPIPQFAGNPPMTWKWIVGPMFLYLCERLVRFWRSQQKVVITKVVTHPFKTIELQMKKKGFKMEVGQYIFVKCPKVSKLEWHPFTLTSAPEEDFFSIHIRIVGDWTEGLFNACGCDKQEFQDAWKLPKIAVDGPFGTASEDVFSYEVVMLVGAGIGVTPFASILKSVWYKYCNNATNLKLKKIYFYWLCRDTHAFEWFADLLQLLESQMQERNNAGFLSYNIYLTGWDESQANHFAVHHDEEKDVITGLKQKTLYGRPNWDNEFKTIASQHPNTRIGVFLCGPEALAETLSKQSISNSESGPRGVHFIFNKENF

[9] = target: NADPH oxidase 4 (Homo sapiens) (UniProt Q9NPH5); test: compounds shifting NOX4 Amplex Red fluorescence – cell-based, HEK293-NOX4, tetracycline-induced, NOX inhibitor project, primary screen (AID 1160); settings: HEK293-NOX4, Amplex Red H2O2 fluorescence, 45 min; higher = more signal, called active from +8 up or from −8 down
NADPH oxidase 4 (Homo sapiens), sequence (Q9NPH5 whole entry, looked up): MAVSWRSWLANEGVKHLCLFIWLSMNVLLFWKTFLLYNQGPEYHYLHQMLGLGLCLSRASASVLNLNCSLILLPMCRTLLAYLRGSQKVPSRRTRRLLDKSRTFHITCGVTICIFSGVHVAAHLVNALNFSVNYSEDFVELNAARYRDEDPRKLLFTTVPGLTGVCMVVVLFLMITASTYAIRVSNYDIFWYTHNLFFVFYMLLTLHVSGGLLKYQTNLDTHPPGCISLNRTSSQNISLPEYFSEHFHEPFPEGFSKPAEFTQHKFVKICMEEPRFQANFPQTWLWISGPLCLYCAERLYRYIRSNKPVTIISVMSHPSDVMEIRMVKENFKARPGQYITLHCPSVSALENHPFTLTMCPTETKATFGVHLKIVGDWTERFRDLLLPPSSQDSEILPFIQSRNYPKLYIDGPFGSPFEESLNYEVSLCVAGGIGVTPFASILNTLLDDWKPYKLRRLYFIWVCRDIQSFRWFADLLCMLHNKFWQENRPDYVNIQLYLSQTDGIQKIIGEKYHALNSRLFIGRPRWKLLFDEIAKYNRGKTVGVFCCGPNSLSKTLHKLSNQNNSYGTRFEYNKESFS

[10] = target: NADPH oxidase 5 (Homo sapiens) (UniProt Q96PH1); test: compounds shifting NOX5 Amplex Red fluorescence – cell-based, HEK293-NOX5, NOX inhibitor project, primary screen (AID 1161); settings: HEK293-NOX5, ionomycin, 45 min, higher = more signal
NADPH oxidase 5 (Homo sapiens), sequence (Q96PH1 whole entry, looked up): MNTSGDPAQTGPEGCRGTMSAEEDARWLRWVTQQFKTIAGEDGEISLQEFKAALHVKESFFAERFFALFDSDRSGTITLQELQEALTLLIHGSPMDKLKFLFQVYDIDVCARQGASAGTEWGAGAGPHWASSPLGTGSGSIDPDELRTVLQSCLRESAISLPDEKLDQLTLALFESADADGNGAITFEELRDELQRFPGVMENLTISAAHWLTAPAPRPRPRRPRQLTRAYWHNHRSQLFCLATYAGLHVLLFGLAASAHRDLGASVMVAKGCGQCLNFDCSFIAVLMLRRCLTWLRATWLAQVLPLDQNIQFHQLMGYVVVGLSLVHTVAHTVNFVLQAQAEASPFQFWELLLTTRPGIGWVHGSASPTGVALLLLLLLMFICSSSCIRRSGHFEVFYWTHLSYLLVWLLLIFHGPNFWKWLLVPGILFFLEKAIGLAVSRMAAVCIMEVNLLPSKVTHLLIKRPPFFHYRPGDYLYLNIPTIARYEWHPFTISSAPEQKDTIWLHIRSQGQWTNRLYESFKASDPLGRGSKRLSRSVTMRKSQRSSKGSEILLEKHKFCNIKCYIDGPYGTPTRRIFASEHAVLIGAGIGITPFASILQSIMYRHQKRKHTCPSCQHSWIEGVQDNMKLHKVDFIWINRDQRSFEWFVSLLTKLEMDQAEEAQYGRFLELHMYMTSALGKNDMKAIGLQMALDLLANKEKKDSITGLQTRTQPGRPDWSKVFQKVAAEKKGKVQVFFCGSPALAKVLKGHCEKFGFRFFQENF

[11] = compound effects on lung adenocarcinoma cell viability – A549, calcein-AM fluorescence, 48 h, basal, profiling panel (AID 1162); settings: higher = more signal; note: test concentration not given here
[12] = compound effects on differentiated 3T3-L1 adipocyte viability – cell-based, 3T3-L1 adipocytes, calcein-AM fluorescence, 48 h, basal, profiling panel (AID 1163); settings: 3T3-L1 adipocytes viability, higher = more signal; note: test concentration not given here
[13] = compound effects on hepatocellular carcinoma cell viability – HepG2, calcein-AM fluorescence, 48 h, basal, profiling panel (AID 1164); settings: higher = more signal; note: test concentration not given here
[14] = compound effects on multiple myeloma cell viability – MM1S, calcein-AM fluorescence, 48 h, basal, profiling panel (AID 1165); settings: higher = more signal;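 note: viability of MM1S multiple myeloma cells under basal unstimulated conditions; test concentration not given here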
[15] = calcein-AM signal in unstimulated myeloma cells – cell-based, calcein-AM fluorescence, 48 h, PK04 Diversity Set, profiling panel (AID 1166); settings: RPMI8226 myeloma viability, higher = more signal;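 note: cells grown under basal conditions without added stimulus; test concentration not given here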
[16] = JC-1 mitochondrial signal, unstimulated HepG2 cells – cell-based, JC-1 fluorescence, 24 h, 100 nL compound, profiling panel (AID 1167); settings: HepG2 mitochondrial potential, higher = more signal; note: test concentration not given here
[17] = JC-1 mitochondrial signal, unstimulated adipocytes – cell-based, JC-1 fluorescence, 3T3-L1 adipocytes, 24 h, 100 nL compound, profiling panel (AID 1168); settings: JC-1 mitochondrial fluorescence, higher = more signal, called active from +8 up or from −8 down; note: test concentration not given here
[18] = JC-1 mitochondrial signal, unstimulated myeloma cells – cell-based, JC-1 fluorescence, RPMI8226, 24 h, 100 nL compound, profiling panel (AID 1169); settings: JC-1 mitochondrial potential fluorescence, higher = more signal; note: test concentration not given here
[19] = JC-1 mitochondrial signal, unstimulated MM1S myeloma – cell-based, JC-1 fluorescence, 24 h, 100 nL compound, profiling panel (AID 1170); settings: MM1S mitochondrial potential, higher = more signal; note: test concentration not given here
[20] = resazurin metabolic signal in A549 cells – cell-based, resazurin fluorescence, 24 h, PK04 Diversity Set, profiling panel (AID 1171); settings: A549 viability, higher = more signal, called active from +8 up or from −8 down; note: test concentration not given here

SMILES	z-score [1]	composite z-score [2]	z-score [3]	z-score [4]	z-score [5]	z-score [6]	z-score [7]	z-score [8]	z-score [9]	z-score [10]	z-score [11]	z-score [12]	z-score [13]	z-score [14]	z-score [15]	z-score [16]	z-score [17]	z-score [18]	z-score [19]	z-score [20]
CON=Cc1ccc(C(=O)N2[C@H](c3ccc(C)cc3)[C@@H](C)CC[C@H]2C(=O)OC)cc1	-0.134 (inactive)	-0.147	1.65 (inactive)	1.25 (inactive)	0.0014 (inactive)	1.1 (inactive)	-0.0424	-0.88 (inactive)	-0.304 (inactive)	-0.376	0.281	0.0609	-0.296	0.336	0.0411	0.129	0.345 (inactive)	0.344	1.07	1.03 (inactive)
O=C1[C@H]2[C@H]3[C@H](O)[C@H](O)CC(=NOC[C@@H](O)COCc4ccco4)[C@H]3CC[C@H]2C(=O)N1C[C@@H]1CCCO1	-0.362 (inactive)	-0.324	0.342 (inactive)	0.276 (inactive)	-0.425 (inactive)	0.33 (inactive)	-0.637	0.276 (inactive)	0.557 (inactive)	-0.0426	-0.0501	-1.11	-1.22	0.313	-0.907	-0.809	-0.605 (inactive)	-0.271	-0.278	0.622 (inactive)
COc1ccc(O[C@H]2C=C[C@@H](c3ccccc3)O[C@@H]2COC(=O)CCC(C)=NOC(C)CN2CCCc3nc(C)c(C)cc32)cc1 (stereo not given in full)	-0.343 (inactive)	0.0004	8.59 (active)	0.812 (inactive)	0.54 (inactive)	0.563 (inactive)	-0.314	-2.38 (inactive)	-0.643 (inactive)	-1.35	1.12	0.0929	0.919	-1.2	-0.63	1.54	-0.0369 (inactive)	-0.455	-1.18	1.21 (inactive)
COC(=O)NCC=Cc1nc(CCCO)co1	-0.0186 (inactive)	-0.164	0.0325 (inactive)	0.496 (inactive)	-0.304 (inactive)	-0.145 (inactive)	-0.726	-0.745 (inactive)	0.996 (inactive)	0.449	0.206	-0.683	0.392	0.225	0.0204	-0.64	0.331 (inactive)	-0.0369	-0.606	-0.238 (inactive)
COc1ccc(O[C@H]2C=C[C@@H](c3ccccc3)O[C@@H]2CON=C2[C@H]3CCn4c(=O)n(-c5ccccc5)c(=O)n4[C@H]3[C@H](O)[C@@H]3O[C@H]23)cc1	-0.402 (inactive)	-0.012	8.37 (active)	1.25 (inactive)	0.671 (inactive)	0.858 (inactive)	-0.511	-1.37 (inactive)	-0.132 (inactive)	-0.17	0.455	-0.669	-0.0924	-2.98	-1.37	-0.0967	0.112 (inactive)	-0.921	-0.429	-1.55 (inactive)
